# GLP-1R agonist = qHTS of GLP-1 Receptor Agonists; Glucagon-like peptide 1 receptor (Homo sapiens), P43220; HEK293 GLP-1R CRE-luciferase, luminescence, 4-6 h; cells express a hypersensitive GLP-1R form; Potency, µM (titrated, usually from 45.6 µM), for the others: at the top dose activation, hits mostly activators; 0.007% of 380,000 active; AID 624172, 2012; note: % of control where 0% means no effect
# GLP-1R inv ag = qHTS of GLP-1 Receptor Inverse Agonists (Inhibition Mode); AID 624417, 2012; 1.6% of 410,000 active; Potency, µM (titrated, usually from 38.3 µM), for inactives: top-dose activity change, negative = inhibition, actives largely listed as inhibitors; HEK293 GLP-1R CRE-luciferase, luminescence, 24 h; GLP-1R form is constitutively active; Glucagon-like peptide 1 receptor (Homo sapiens), P43220; note: % is set by controls: 0 for no effect and ±100 for the full control effect; nearly all actives have a fitted effect of over 55% in size
#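 Constitutively active GLP-1R drives a cAMP-responsive luciferase in stably transfected HEK293 cells; test compounds are added after overnight (12 h) attachment and left 24 hr, and signal loss in luminescence marks inhibition.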
# PTHR1 ag = qHTS for PTHR1 Agonists: Primary Screen. HEK293 GP2 PTHR1 cells, GloSensor cAMP luminescence, 1 h. Potency, µM (titrated, usually from 115 µM), for the others: at the top dose activation, usual class: activators. 0.075% of 410,000 active. AID 743266, 2014; note: nearly all actives have a fitted effect of over 55% in size
# Target sequence (Q03431 whole entry, looked up): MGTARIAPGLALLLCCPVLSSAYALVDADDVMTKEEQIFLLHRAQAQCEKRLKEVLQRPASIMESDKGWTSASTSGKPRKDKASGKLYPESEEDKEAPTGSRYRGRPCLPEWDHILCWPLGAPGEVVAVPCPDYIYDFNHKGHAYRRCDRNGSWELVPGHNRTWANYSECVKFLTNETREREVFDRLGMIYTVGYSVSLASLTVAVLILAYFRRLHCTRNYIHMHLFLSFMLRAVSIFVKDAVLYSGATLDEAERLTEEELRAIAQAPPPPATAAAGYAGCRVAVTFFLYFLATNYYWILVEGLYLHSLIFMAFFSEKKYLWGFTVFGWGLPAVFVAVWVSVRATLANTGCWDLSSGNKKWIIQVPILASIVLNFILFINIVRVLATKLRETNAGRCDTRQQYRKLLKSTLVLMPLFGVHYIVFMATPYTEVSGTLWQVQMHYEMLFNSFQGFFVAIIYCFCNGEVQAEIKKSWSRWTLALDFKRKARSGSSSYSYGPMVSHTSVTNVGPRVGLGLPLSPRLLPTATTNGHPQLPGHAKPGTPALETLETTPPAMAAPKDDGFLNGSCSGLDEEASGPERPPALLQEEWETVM
#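 HEK-293-derived GP2 cells expressing PTHR1 and a GloSensor cAMP reporter, 3,000/well, plated overnight, given luciferin plus IBMX (each 0.5 mM as added) for 1 h at 37 °C, then compound for 1 h at 37 °C. Luminescence was read after 15 min at room temperature.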
# GLP1R cytotox = qHTS of GLP-1 Receptor Inverse Agonists: Cytotox Screen | HEK293 cAMP-luciferase reporter cells, luminescence, 24 h | Potency, µM (highest dose often 38.3 µM), for the others: at the top dose activity change, negative = inhibition, most hits filed as inhibitors | 0.13% of 410,000 active | AID 624418, 2012;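 note: loss of luciferase light is scored as toxicity; % is set by controls: 0 for no effect and ±100 for the full control effect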
#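 Luminescence readout: signal drop marks cytotoxicity. Plated cells grew 12 h at 37 °C, 5% CO2, received 23 nL compound for 24 h, then got luciferase reagent, read after 12 min at RT.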
# * marks the source's active call; other numbers are inactive results; i = inactive; u = inconclusive; x = not tested or not shown; [ ] = remark or other dose. Rows were chosen to be rich in hits. Some 1.7% of all compounds tested hit in one or more screens of this group. Calls come from the whole dose curve; as a rule, active = well fitted curve in the direction sought with a large enough effect; inconclusive = small, poorly fitted or top-dose-only effect, or another doubt; inactive = no such curve, though single readings can be large; an effect the other way counts as inactive or inconclusive. Potency is the fitted concentration of half-maximal effect.
SMILES,GLP-1R agonist,GLP-1R inv ag,PTHR1 ag,GLP1R cytotox
COCCCNC(=S)NCCCNc1nc2cc(C)cc(C)c2cc1C#N,23%,11µM*,-6%,-2%
Cc1ccc(Cl)cc1N1CCN(C(=O)C2CCCN(S(=O)(=O)c3ccc(Br)s3)C2)CC1 (configuration not stated),x,u,-23%,3%
Cc1[nH]c2ccc(OC(F)(F)F)cc2c1CCNCc1cccc([N+](=O)[O-])c1,10%,u,-12%,u
CCOC(=O)c1ccc(NC(=O)Nc2cc3c(cc2N2CCCCC2)n(CC)c(=O)n3CC)cc1,-13%,10µM*,i,-22%
C=C(C(=O)c1ccccc1)C(C)CC(=O)c1ccccc1 (configuration not stated),-12%,8.9µM*,-83%,u
Brc1ccc2c(c1)C(OC1CN3CCC1CC3)c1ccccc1CS2 (configuration not stated),-43%,u,i,10µM*
CC(=O)Nc1cccc(-c2csc(C(O)c3cccc(Cl)c3)n2)c1 (configuration not stated),4%,u,i,-1%
CC(=O)OC1(C)CC(C)C(=O)C(C(O)CC2CC(=O)NC(=O)C2)C1 (configuration not stated),-5%,-77%,-60%,15%
Cc1cccc(Cn2cc(C=O)c3ccccc32)c1,10%,4µM*,-23%,-7%
O=C(CNC(=O)OCc1ccccc1)Nc1ccc(Br)cc1C(=O)c1ccccc1,-9%,11µM*,i,-27%
COc1ccc(OC)c(C[C@H](C)N)c1,-4%[110 µM],x,x,x
C=CCN1C(=O)/C(=C/c2ccc(O)c(OC)c2)S/C1=N/c1nccs1,21%,28%,0%,60%
C=C1C(=O)O[C@@H]2C[C@@H](C)[C@@H]3C=CC(=O)[C@@]3(C)[C@@H](OC(C)=O)[C@H]12,-23%,4.5µM*,-49%,u
O=C(C1CCN(c2ncnc3c2nc2n3CCCCC2)CC1)N1CCN(c2cccc(Cl)c2)CC1,-2%,8.9µM*,-45%,u
Nc1c(C(=O)NCC2CCCO2)c2nc3ccccc3nc2n1-c1ccccc1 (configuration not stated),1%,u,i,i
O=C(CNC(=O)OCc1ccccc1)NCC(=O)Nc1ccc(Br)cc1C(=O)c1ccccc1,4%,1%,-25%,-2%
CCC(CC)c1nnc(NC(=O)CC(C)c2ccccc2)s1 (configuration not stated),-1%,10µM*,-1%,-10%
Cc1ccc(-c2c(C)n3c4c(=O)n(C)c(=O)n(C)c4nc3n2CCO)cc1,x,-26%,-50%,2%
CCCCOc1ccc(CCN)cc1Cl,0%,1%,i,-6%
N#CC(C#N)=NNc1ccc([N+](=O)[O-])cc1,-10%,2.2µM*,-1%,u
CCCc1cc(N2CCN(c3ccc(OC)cc3)CC2)n2cnnc2n1,x,u,-32%,-15%
CCOc1cccc(CNCCc2c(C)[nH]c3ccc(OC(F)(F)F)cc23)c1O,-6%,5µM*,-41%,u
COc1ccccc1C(=O)Nc1ccc2nc(SCC(=O)N3CCCc4ccccc43)sc2c1,x,u,i,-13%
CC1CN(c2nc(-c3ccc(Br)cc3)nnc2-c2ccccc2)CC(C)N1 (configuration not stated),5%,2.8µM*,i,u
CCN(CC)c1nc2ccccc2nc1C(=O)Nc1cccc(C(C)=O)c1,x,u,-10%,-22%
SMILES,GLP-1R agonist,GLP-1R inv ag,PTHR1 ag,GLP1R cytotox
CN1C(=O)C(=Cc2ccccc2OS(=O)(=O)c2ccccc2)C(=O)N(C)C1=O,-3%,-27%,-16%,-12%
FC(F)(F)c1cnc(NNC(=S)Nc2ccccc2Cl)c(Cl)c1,0%,5µM*,-84%,u
O=C(C1CCN(S(=O)(=O)c2ccc(Br)s2)CC1)N1CCN(c2cccc(C(F)(F)F)c2)CC1,x,u,i,-3%
CCN(CC)C(=O)[C@@H]1C=C2c3cccc4[nH]cc(c34)C[C@H]2N(C)C1,-9%,x,x,x
CCCCCCN1C[C@@H](n2cc(C3CC3)nn2)[C@H](O)C[C@@H]1c1ccc(C)cc1,1%,4µM*,i,u
O=Cc1cn(Cc2cccc([N+](=O)[O-])c2)c2ccccc12,-5%,u,-23%,-39%
CO/C=C(/C(=O)OC)c1ccccc1Oc1cc(Oc2ccccc2C#N)ncn1,4%[96 µM],x,x,x
Oc1c(Br)cc(Br)cc1CN1CCN(Cc2ccccc2)CC1,20%,10µM*,-50%,6%
Cc1ccc(NC(=O)C(CC(C)C)NS(=O)(=O)c2ccc3c(c2)oc(=O)n3C)c(C)c1 (configuration not stated),-1%,-15%,-12%,u
COc1cc([C@@H]2c3cc4c(cc3[C@@H](O[C@@H]3O[C@@H]5CO[C@@H](C)O[C@H]5[C@H](O)[C@H]3O)[C@H]3COC(=O)[C@H]23)OCO4)cc(OC)c1O,4%,2.8µM*,-8%,u
On1ccccc1=S,-6%,7.9µM*,-84%,-4%
CCCCCc1cc(O)c2c(c1)OC(C)(C)C1CC=C(C)CC21 (configuration not stated),-5%,x,x,x
CCC(=O)c1ccc2c(c1)N(CCCN(C)C)c1ccccc1S2,16%,11µM*,i,u
CO[C@@H](COC(N)=O)C1=C(N2CC2)C(=O)C(C)=C(N2CC2)C1=O,-1%,x,x,x
Cc1ccsc1C(=O)C1CCCN(Cc2ccc(-n3cccn3)cc2)C1 (configuration not stated),6%,10µM*,-18%,-14%
CC[n+]1c(-c2ccccc2)c2cc(N)ccc2c2ccc(N)cc21,-30%,5.6µM*,i,u
Oc1ccc(N=Nc2nc(-c3ccccc3)c(-c3ccccc3)[nH]2)cc1,-1%,5.6µM*,i,10µM*
S=C=Nc1cccc(C2(N3CCCCC3)CCCCC2)c1,20%,8.9µM*,i,u
C[C@H]1CN([C@@H](C)CO)C(=O)c2cccc(NC(=O)Nc3ccc(C(F)(F)F)cc3)c2O[C@@H]1CN(C)C(=O)Nc1ccc(F)cc1,-10%,11µM*,-62%,u
O=C(c1cc(F)ccc1F)C1CCCN(CCCc2ccccc2)C1 (configuration not stated),2%,u,i,9%

# From PubChem BioAssay
